Screening data (PubChem)
These entries were drawn from the full list.
aSyn 5UTR act: Activators via SNCA 5'UTR binding, MLPCN; alpha-synuclein 5'UTR reporter, activators screen; activity score, % (tested at 7.5 µM), hits read low; 300,000 tested, 7.1% active; in the data active = activity score below about -60%
* hit, by the source's call.

SMILES	aSyn 5UTR act
Cc1ccsc1C(=O)OCC(=O)Nc1sccc1C(N)=O	-130.4*
CCCCOC(=O)Nc1ccc(C(C)C)cc1	-276.1*
Cc1cc(=O)oc2cc(NC(=O)c3ccc(OC(F)F)cc3)ccc12	-124.4*
COc1ccc(C)cc1Nc1c2c(nc3ccccc13)CCC2	68.3
O=C(Nc1cccc(C(F)(F)F)c1)Nc1ccc(N2CCCC2)c(S(=O)(=O)Nc2ccccc2Cl)c1	92.7
CCSc1nnc(NC(=O)c2cccs2)s1	-137.5*
Cc1ccc2cc(CN(CCN(C)C)C(=O)Nc3ccc(Cl)cc3)c(=O)[nH]c2c1	-82.6*
C=CCOn1c(=O)c(-c2cc3ccccc3o2)[n+]([O-])c2ccccc21	-144.2*
Cc1nn(C)c(C)c1CNC(=O)Nc1cccc(Cl)c1	-105.5*
COc1ccc(/C=C/c2nc3ccccc3n2Cc2ccc(OC)c(OC)c2)cc1	-190.6*
Clc1cc(Cl)c2nc(N3CCCC3)sc2c1	-102.5*
O=C(Nc1nc2ccccc2[nH]1)c1ccccc1O	-73.8*
CNc1cccc2c1C(=O)c1ccccc1C2=O	-119.3*
CCN1CCN(c2cc(C)c3cc(NC(=O)c4ccc(OC)c(OC)c4)ccc3n2)CC1	-72.2*
CC/C(=N\NC(=O)c1csc(C)c1C)c1cccs1	-181.8*
CCn1c(SCc2ccc(OC)cc2)nnc1-c1ccncc1	-106.3*
CCOc1ccc(NC(=O)Nc2cccc(C(=O)O)c2)cc1	107.7
CC(C)CNC(=S)NC(=O)c1ccc(F)cc1	-150.1*
Cc1ccc(-c2cc(-c3ccc(C)cc3O)[nH]n2)cc1	-160.0*
CCN(CC)c1ccc(/C=C/C(=O)C2C(=O)C=C(C)OC2=O)cc1 (stereo not given)	-239.9*
COc1cccc2oc3cc(C#Cc4ccccn4)ccc3c(=O)c12	-194.5*
Nc1c2c(nc3sc4c(c13)CCCC4)CCCCCC2	-82.1*
COc1ccc(C(=O)C[n+]2ccccc2/C=N/O)cc1	-81.5*
Cc1ccc(OCc2cc(C(=O)NCC(C)(C)N3CCOCC3)no2)cc1C	-121.8*
Cc1cc(Cl)ccc1OCC(=O)N1CCCCC1	-108.3*
SMILES	aSyn 5UTR act
Cc1cccc(CCNc2nc3ccc(C)cc3n3cnnc23)c1	-155.7*
COc1ccc(-c2cn3c(C)c(C(=O)NC(C)(C)C)sc3n2)cc1	-229.2*
Cc1ccc(-c2nc3ccccc3[nH]2)cn1	-98.5*
CCC(=O)N1CCc2cc(-c3csc(NC(=O)c4ccco4)n3)ccc21	-76.7*
c1ccc2nc(-c3nc4ccccc4[nH]3)ccc2c1	74.4
Clc1ccc(Nc2nc(-c3cccnc3)cs2)cc1	-145.9*
CN(C)c1ccc(-c2nc3ccccc3n2C)cc1	60.8
CCOc1ccc(NC(=O)N2CCC(c3nc4ccccc4[nH]3)CC2)cc1	-71.1*
Cc1onc(-c2ccccc2)c1C(=O)NC(=S)NNC(=O)c1ccc(O)cc1O	64.1
O=c1c(Cl)c(N2CCCCC2)cnn1-c1nc2ccccc2[nH]1	93.2
CC(C)c1ccc(C(=O)N(c2ccccn2)C(C)c2ccco2)cc1 (stereo not given)	-160.7*
O=C(CCl)N(c1ccccc1)C1CCCCC1	110.0
O=c1c(-c2ccc(O)cc2)coc2cc(OC3OC(CO)C(O)C(O)C3O)cc(O)c12 (stereo not given)	-82.9*
CCOC(=S)SCC(=O)Nc1nc(-c2ccc(Br)cc2)cs1	69.9
Oc1ccc(N=Nc2ccc3ccccc3c2)cc1	-73.2*
CN(C)CC/C=C1/c2ccccc2CS(=O)(=O)c2ccccc21	-74.1*
CCN(CC)Cc1c(O)ccc2cc(-c3nc4ccccc4n3C)c(=O)oc12	-73.8*
Cc1c(C(=O)Nc2cccnc2Cl)oc2ccccc12	-181.3*
O=C(Nc1ccc2c(c1)OCO2)N1CCN(c2ncccn2)CC1	-111.4*
Cn1c(-c2ccc3c(c2)OCO3)cnc1NCc1ccccc1	-103.6*
CCOC(=O)Cc1csc(NC(=O)/C=C\c2ccccc2Cl)n1	-194.1*
COc1cccc(/C=N/Nc2nc3ccccc3[nH]2)c1OC	-106.2*
COc1ccc(N(Cc2cc3ccccc3[nH]c2=O)S(=O)(=O)c2ccc(OC)cc2)cc1	-64.1*
O=C1C(Nc2ccccc2)=C(NS(=O)(=O)c2ccccc2)C(=O)c2ccccc21	-74.8*
CC1CCCCN1C(=O)CSc1nc2ccsc2c(=O)n1Cc1ccccn1 (stereo not given)	-119.5*
SMILES	aSyn 5UTR act
O=C(N/N=C/c1ccc([N+](=O)[O-])o1)c1cc(-c2ccc(-c3ccccc3)cc2)nc2ccccc12	76.1
Cc1ccc(C)c(NC(=O)c2ccccc2O)c1	-96.3*
CCOc1ccc(NC(=O)Cn2ncc3ccccc32)cc1	-129.3*
CCOc1ccc(NC(=S)Nc2cccc3ccccc23)cc1	-63.4*
CC(C)=CC(=O)Nc1nnc(-c2ccccc2)s1	-187.2*
COc1ccc(CNC(=O)c2ccc(-c3ccccc3)cc2)cc1	-114.7*
O=C(CC1CCCCC1)Nc1nc2ccccc2s1	-129.8*
C/C(=N\NC(=O)c1ccc(F)cc1)c1ccccn1	-93.2*
C=C(C)CNC(=S)N/N=C(\C)c1ccc(Cl)s1	-70.2*
C=CCn1c(SCc2ccc(OC)cc2)nnc1-c1cccnc1	-117.4*
CC(=O)Nc1ccc(Nc2nc(-c3cc4ccccc4oc3=O)cs2)cc1	-449.4*
CCc1ccc(OCC(=O)O/N=C(\N)c2ccncc2)c(Br)c1	-136.5*
O=C(NC1CCCCCC1)c1ccc(N2CCCC2=O)cc1	-100.6*
Cc1ccc(C(=O)Nc2nccs2)cc1	-124.0*
O=C(/C=C/c1ccoc1)c1ccccc1O	-76.4*
Cc1noc(N)c1C(=O)Nc1ccc(C(C)(C)C)cc1	-106.2*
O=C(Nc1cnn(Cc2c(Cl)cccc2Cl)c1)c1ccc([N+](=O)[O-])cc1	-64.6*
COC(=O)c1cnn(-c2cc(Oc3ccccc3)ncn2)c1N	-126.9*
CCOC(=O)N/C(N)=N/c1nc2ccccc2s1	-115.6*
C/C(=N\Nc1ccc([N+](=O)[O-])cc1)c1ccc2c(c1)OCO2	-118.5*
COc1ccc(OCC(=O)Nc2cccc(-c3nc4ccccc4[nH]3)c2)cc1	-159.0*
COc1ccc(-c2cc3nc(CCl)[nH]c(=O)c3s2)cc1	71.2
Cc1ccnc(NS(=O)(=O)c2ccc(NC(=O)COc3ccccc3)cc2)n1	68.4
CCCOC(=O)c1sc2nc3c(cc2c1N)C(=O)CCC3	-152.2*
CC(=O)c1ccc(NC(=O)c2noc3c2CCCCC3)cc1	-87.4*
SMILES	aSyn 5UTR act
COc1cc(SC)ccc1C(=O)Nc1ccc(Cl)cn1	99.7
COc1ccc2cc(C(=O)/C=C/c3cc(OC)c(OC)c(OC)c3)ccc2c1	-62.4*
Cc1ccc(C)c(NC(=O)c2ccccn2)c1	-72.1*
Cc1ccc(-c2onc3ccc(C(=O)O)cc23)cc1	-199.9*
Cc1ccc(NC(=O)C(=O)c2ccc(C)cc2)cc1	-207.8*
Cc1cc(C(=O)Nc2ccc3[nH]ccc3c2)no1	-152.3*
O=C(NCCc1ccccc1)c1cnc(Cl)c(Cl)c1	-119.2*
CCOc1ccc(/C=C/C(=O)C(C(N)=O)=C2SCCS2)cc1	-161.5*
COc1ccc2nc3sc(C(=O)NCCN4CCc5ccccc5C4)cc3cc2c1	-68.8*
Cc1ccc(Nc2nnc(-c3ccc4c(c3)OCO4)o2)c(C)c1	-93.2*
Cc1sc2nc3ccc(N4CCCC4)nn3c(=O)c2c1C	-170.8*
N#Cc1cccc(NC(=O)CSc2nnc(-c3n[nH]c4ccccc34)o2)c1	-276.5*
Nc1nnnn1/N=C/c1ccc(N2CCCCC2)c([N+](=O)[O-])c1	-63.9*
Cc1cc(C(=O)CSc2cccc[n+]2[O-])c(C)n1-c1ccccc1	56.7
